Results filed as inconclusive are left out. Entries that show only a call come without a potency. Activity calls are given as the source filed them. Calls come from the whole dose curve; as a rule, active = well fitted cell-killing curve with a large enough effect; inconclusive = small, poorly fitted or top-dose-only effect, or effect the other way; inactive = flat fitted curve, though single readings scatter.
Assay: Compound cytotoxicity measured by an ATP content assay as a counter-screen for lead compounds in human astrocytes
Conditions: human astrocytes viability, ATP luminescence; series mostly up to 46.1 µM
Method in brief: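 Cytotoxicity expressed as percent inhibition of cell viability from ATP-dependent luminescence, read after 10 min at room temperature with 1:1 kit reagent. Compound exposure times matched the primary screens, e.g. 6, 24 or 72 h, in cultured human astrocytes.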
In the case of `O=C(O)c1ccccc1Nc1cccc(C(F)(F)F)c1`, the Potency is reported as “inactive”. For `O=C(CS)Nc1ccccc1`, the Potency was “inactive”. In the case of `Nc1nc2ccc([N+](=O)[O-])cc2s1`, the Potency is reported as “inactive”. With `O=C(Nc1ccc(C(=O)O)c(O)c1)c1ccccc1` the Potency was “inactive”. For `Cc1c(N)c(=O)n(-c2ccccc2)n1C`, the Potency was “inactive”. For `O=c1c(-c2ccc(O)cc2)coc2cc(OC3O[C@H](CO)[C@H](O)[C@H](O)[C@H]3O)cc(O)c12` (stereo not given in full), the Potency was “inactive”. In the case of `O=c1cc(-c2ccccc2)oc2cc(O)cc(O)c12`, the Potency is reported as “inactive”. For `COc1ccc2nc(NC(=O)Nc3ccccc3)sc2c1`, the Potency was 19.5 µM (active). With `CC(C)OC(=O)CCCC=CC[C@@H]1[C@H](C=C[C@@H](O)COc2cccc(C(F)(F)F)c2)[C@H](O)C[C@@H]1O` the Potency was “inactive”. In the case of `O=C(O)[C@H](CC(=O)N1C[C@@H]2CCCC[C@H]2C1)Cc1ccccc1`, the Potency is reported as “inactive”. In the case of `Cc1ccc(C(=O)c2ccc(CC(=O)O)n2C)cc1`, the Potency is reported as “inactive”. With `C=CCCCCCCCCC(=O)O` the Potency was “inactive”. With `NC(N)=NN=C(/C=C/c1ccc([N+](=O)[O-])o1)/C=C/c1ccc([N+](=O)[O-])o1` the Potency was 3.46 µM (active). For `Cc1cc(O)c2ccccc2c1O`, the Potency was 8.69 µM (active). In the case of `CC=CC[C@@H](C)C(=O)[C@H]1C(=O)N[C@@H](C(C)C)C(=O)N(C)CC(=O)N(C)[C@@H](CC(C)C)C(=O)N[C@@H](C(C)C)C(=O)N(C)[C@@H](CC(C)C)C(=O)N[C@@H](C)C(=O)N[C@H](C)C(=O)N(C)[C@@H](CC(C)C)C(=O)N(C)[C@@H](CC(C)C)C(=O)N(C)[C@@H](C(C)C)C(=O)N1C`, the Potency is reported as “inactive”.
